86 molecules from paper PMC4336329 (PLoS ONE, 2015) can be followed below.

The campaign covered roughly 310,000 compounds. About 14,000 (4.5%) showed an effect of 50% or more. Effects have a minus sign here. The entries come from a sample that favours strong results as a whole.
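Further: peak tail current of the secondary pulse compared with the same well before compound.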

human ether-à-go-go-related gene (hERG) potassium channel, sequence (Q12809 whole entry, looked up): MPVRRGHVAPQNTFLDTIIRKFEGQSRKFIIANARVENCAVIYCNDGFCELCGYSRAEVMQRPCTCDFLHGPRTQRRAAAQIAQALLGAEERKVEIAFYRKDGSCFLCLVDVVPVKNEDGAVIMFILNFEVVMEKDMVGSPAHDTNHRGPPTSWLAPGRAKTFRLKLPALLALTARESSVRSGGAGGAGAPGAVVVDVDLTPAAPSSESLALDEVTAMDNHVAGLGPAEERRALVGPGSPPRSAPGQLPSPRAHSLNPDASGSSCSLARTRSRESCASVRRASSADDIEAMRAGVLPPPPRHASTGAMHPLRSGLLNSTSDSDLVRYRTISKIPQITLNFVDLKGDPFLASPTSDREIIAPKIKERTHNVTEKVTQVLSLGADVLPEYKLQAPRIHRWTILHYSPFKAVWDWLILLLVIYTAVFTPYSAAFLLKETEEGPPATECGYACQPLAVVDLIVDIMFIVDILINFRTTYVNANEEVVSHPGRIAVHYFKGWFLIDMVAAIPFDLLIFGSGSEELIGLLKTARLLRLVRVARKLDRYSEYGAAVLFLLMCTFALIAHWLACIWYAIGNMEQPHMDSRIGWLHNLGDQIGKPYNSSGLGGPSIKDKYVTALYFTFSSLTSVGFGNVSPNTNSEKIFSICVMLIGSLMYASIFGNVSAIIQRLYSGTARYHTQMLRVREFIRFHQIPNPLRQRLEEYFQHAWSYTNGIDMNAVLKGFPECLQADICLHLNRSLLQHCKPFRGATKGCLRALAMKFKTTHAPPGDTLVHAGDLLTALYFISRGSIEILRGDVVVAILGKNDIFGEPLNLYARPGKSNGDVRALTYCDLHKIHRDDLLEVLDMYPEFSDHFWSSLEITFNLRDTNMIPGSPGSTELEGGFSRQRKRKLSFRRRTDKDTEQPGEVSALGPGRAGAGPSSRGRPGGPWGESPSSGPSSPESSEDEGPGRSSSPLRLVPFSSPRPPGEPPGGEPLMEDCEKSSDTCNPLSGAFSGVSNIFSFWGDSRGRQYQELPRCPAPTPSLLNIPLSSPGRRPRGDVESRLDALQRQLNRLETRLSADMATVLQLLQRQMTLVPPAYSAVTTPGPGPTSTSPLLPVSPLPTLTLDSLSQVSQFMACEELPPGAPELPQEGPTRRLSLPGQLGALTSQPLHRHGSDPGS

The experiment has as its target human ether-à-go-go-related gene (hERG) potassium channel (human, UniProt Q12809). In words: primary screen, population patch clamp on CHO cells stably expressing hERG; higher = less effect of the substance.
On to `Nn1c(CSc2nc3ccccc3o2)nnc1CSc1nc2ccccc2o1`, for which the “hERG current change (%, negative = inhibition) at 10uM” value amounted to -22.8%.

Turning to `CCN1C(=O)/C(=C\N2CCN(c3ccc(F)cc3)CC2)SC1=S`, the “hERG current change (%, negative = inhibition) at 10uM” value is listed as 15.5%. With `CN1CCCN(C(=O)c2cc(-c3cccc4ccccc34)nc3ccccc23)CC1.Cl` the figure was -59.4%; with `Cn1c(C(=O)NC2CCCCC2)cc2sccc21`, -7.87%; with `Cc1ccc(SCCNC(=O)c2ccccc2)cc1`, -0.806%. For `C/C=C(\C)C(=O)NCCN1C2=NC[C@H](C(C)C)N2C[C@@H]1Cc1ccc(OC)cc1`, the “hERG current change (%, negative = inhibition) at 10uM” value is -86.6%. Under `O=S(=O)(Cc1ccccc1)N1CCCC(c2nc(-c3ccc(F)cc3)no2)C1` (centres unmarked) stands -3.59%; under `CCCC[C@@H](CNC)NC[C@H](Cc1ccc(O)cc1)NCCc1ccc(OCC)cc1`, -53.7%. With `CCCC(=O)Nc1nnc(-c2ccccc2)o1` the figure was 7.03%. With `CNC(=O)COC(=O)c1cc(NC(=O)c2ccco2)c(OC)c(OC)c1` the figure was 2.4%; with `COCc1nc(-c2ccc(-c3ccccc3)nc2OC)no1`, -2.5%; with `CCOC(=O)C1=NN(C(=O)c2cccc(Br)c2)C(O)(C(C)(C)C)C1` (centres unmarked), -57.6%. Turning to `CCc1noc(C)c1C(=O)N1CCCSC1=Nc1ccccc1OC`, the “hERG current change (%, negative = inhibition) at 10uM” value is listed as -8.77%.

`CCN(CC)C(=S)Sc1c(-c2ccccc2)c2cc(Cl)ccc2[nH]c1=O`: the “hERG current change (%, negative = inhibition) at 10uM” value came out at 5.42%. For `CCCNC(=S)Nc1ccc(Nc2ccccc2)cc1`, the “hERG current change (%, negative = inhibition) at 10uM” value was -15%. With `COc1ccc(CNC(=O)c2noc(C(C)C)c2[N+](=O)[O-])cc1` the figure was 3.4%.

For `C=CCn1c(C2CC(=O)N(c3ccc(C)cc3)C2)nc2ccccc21` (centres unmarked), the “hERG current change (%, negative = inhibition) at 10uM” value was -58.4%. Under `Cc1[nH]c2ccccc2c1C(=O)C(=O)NCC1CCCO1` (centres unmarked) stands 6.3%. With `O=C(COc1ccccc1O)Nc1ccc(Cl)cc1` the figure was 5.23%. With `Cc1cc(C)c(OCC(=O)Nc2cccc(NC(=O)c3ccco3)c2)c(Br)c1` the figure was 1.79%; with `O=C1C2CC=C(Cl)CC2C(=O)N1CCC[n+]1cccc2ccccc21` (centres unmarked), 8.95%. `COc1ccc(C(=O)NC(=S)NC(C)c2ccccc2)cc1` (centres unmarked): the “hERG current change (%, negative = inhibition) at 10uM” value is on record as 21.8%.

With `COCCNC(=O)C1CCN(Cc2cccc(OCc3ccccc3)c2)CC1`, the “hERG current change (%, negative = inhibition) at 10uM” value is given as -12.2%. Under `CCCC[C@@H]1CNC(=S)N1CCC12CC3CC(CC(C3)C1)C2` stands 18.9%; under `CCOc1ccc(C(=O)NCC(=O)N2CC=C(c3ccccc3)CC2)cc1OCC`, -62.9%; under `Cc1ccc(-n2c(C)cc(/C=N/Nc3ccc([N+](=O)[O-])cn3)c2C)cc1`, -4.67%. Regarding `CCOC(=O)c1cnn(CCOC(=O)c2ccc(F)cc2)c1NC(=O)c1ccc(F)cc1`, the “hERG current change (%, negative = inhibition) at 10uM” value was -19.4%. Consider `COC(=O)c1ccccc1S(=O)(=O)N1CCC(C(=O)OCC(=O)c2ccccc2OC)CC1`, for which the “hERG current change (%, negative = inhibition) at 10uM” value is -16.8%. Under `O=C(C1=C[C@H](c2ccc3c(c2)OCO3)C[C@H](OCCCCO)O1)N1CCOCC1` stands -1.14%. Regarding `COc1ccc(/C=C(\NC(=O)c2ccccc2)C(=O)N2CCN(C)CC2)cc1OC`, the “hERG current change (%, negative = inhibition) at 10uM” value amounted to 20%. Under `COc1cc2c(cc1OC)-c1c(OC)c(OC)cc3ccnc(c13)C2=O` stands -30.7%; under `COc1ccc(OC)c(NC(=O)C2CCN(c3cc(-c4ccccc4)nc4ncnn34)CC2)c1`, -10.8%; under `O=C(Nc1ccc(S(=O)(=O)NCC2CCCO2)cc1)c1ccccc1` (centres unmarked), 2.19%. Consider `COc1ccc2[nH]c(CN3CCN(CC(C)C)C(CCO)C3)c(C)c2c1` (centres unmarked), for which the “hERG current change (%, negative = inhibition) at 10uM” value is listed as 5.18%.

As to `O=C(NCc1n[nH]c(=O)c2ccccc12)C1CC(=O)N(c2ccccc2)C1` (centres unmarked), the “hERG current change (%, negative = inhibition) at 10uM” value is recorded as -1.81%. With `CCC(=O)N1CCN(c2ccccc2NC(=O)c2ccc(-c3cccc([N+](=O)[O-])c3)o2)CC1` the figure was -34.1%; with `c1ccc(N2CCN(c3nc(-c4ccccn4)nc4ccccc34)CC2)cc1`, -73.9%; with `CC(C)N1CCC(N2CCN(Cc3ccc(-c4ccc(Cl)cc4)o3)CC2CCO)CC1` (centres unmarked), -64.5%. With `O=C(CN1CCN(S(=O)(=O)c2ccc(Br)cc2)CC1)Nc1ccc(F)cc1` the figure was -67.8%; with `O=C(Nc1nccs1)c1ccc(COc2ccc(F)cc2)o1`, 8.63%; with `Cc1ccc(N2C(=O)NC(=O)/C(=C\c3cn(CC(=O)O)c4ccccc34)C2=O)cc1`, 16.8%. Under `C=CCn1c(COc2cccc(C)c2)nnc1SCn1nnc2ccccc2c1=O` stands -5.37%; under `O=C(CSc1n[nH]c(-c2ccccn2)n1)Nc1ccccc1F`, -1.74%.

Turning to `Cc1cc(C)cc(NC(=S)NCCN(C2CCCCC2)C2CCCC2)c1`, the “hERG current change (%, negative = inhibition) at 10uM” value is -69.6%. With `NC(=O)c1cc(-c2csc(NCCc3ccccc3)n2)ccc1O` the figure was 6.05%. With `Cn1ncc(Cl)c1C(=O)N1CCN(c2cccc(Cl)c2)CC1` the figure was -8.7%; with `COC(=O)c1ccc(-c2cc(C(=O)O)c3cc4c(cc3n2)OCCO4)cc1`, -0.776%; with `CCN(CC)C(=O)CSc1nnc(-c2ccccn2)n1-c1ccc(C)c(C)c1`, -24.8%. `Cl.Fc1ccc(Cn2nnnc2CN2CCc3ccccc3C2)cc1`: the “hERG current change (%, negative = inhibition) at 10uM” value is reported as -10.6%. Under `COc1ccc(C(=O)C[n+]2cn(C(F)F)c3ccccc32)c(F)c1.[Br-]` stands -4.45%; under `COc1ccc(C(=O)C2CCN(C(=O)c3ccc(C)cc3)CC2)cc1`, -66.3%. Turning to `Cc1ccc(C(=O)NCCC(=O)Nc2ccccc2C)cc1`, the “hERG current change (%, negative = inhibition) at 10uM” value was 19.5%. Under `Cc1ccc2c(c1)C(=C(C#N)C#N)C(=O)N2CCN1CCOCC1` stands -38.6%.

Take `CCc1ccccc1NC(=S)N(CCN1CCCCC1)Cc1ccco1`: the “hERG current change (%, negative = inhibition) at 10uM” value is given as -46.7%. With `CCn1c(SCC(=O)Nc2cc(C)on2)nnc1-c1ccc(S(=O)(=O)N2CCN(C)CC2)cc1` the figure was -23.1%; with `CCOCCCNC(=O)c1cc2c(=O)n3ccccc3nc2s1`, -7.05%; with `O=C(COc1ccccc1F)NC1CC1`, 0.681%. Under `CCCCN1C(N)=NC[C@@H]1Cc1ccccc1` stands 0.376%; under `CC(=O)c1ccc(NC(=O)C2=CC(c3ccco3)=NS(=O)(=O)N2C)cc1`, -7.75%; under `OC(CN1CCN(Cc2ccccc2)CC1)c1ccc(Br)cc1` (centres unmarked), -67.9%. With `O=C(NCc1ccccc1)c1ccc(Cl)cc1` the figure was 2.26%. As for `COc1ccc(-c2noc(C(C)NS(=O)(=O)c3ccc(NC(C)=O)cc3)n2)cc1` (centres unmarked), the “hERG current change (%, negative = inhibition) at 10uM” value was 17.5%. On to `O=S(=O)(c1ccccc1)N1CCN(c2nc(-c3cccs3)nc3ccccc23)CC1`, for which the “hERG current change (%, negative = inhibition) at 10uM” value is given as 9.84%. Under `O=C(NCCCN1CCOCC1)c1cc2c(s1)-c1ccccc1OC2` stands -44.5%. With `O=C(COC(=O)c1cc[n+]([O-])cc1)Nc1ccc(Cl)cc1[N+](=O)[O-]` the figure was 15.6%; with `CC(=O)NC(Cc1ccc(F)c(F)c1)C(=O)NC1CCN(C(=O)c2ccc(C)cc2)CC1` (centres unmarked), -12.9%. Under `CCc1ccc(C(=O)COC(=O)CNC(=O)CNC(=O)Cc2ccccc2)cc1` stands 9.36%.

With `COc1ccc(S(=O)(=O)N2CCCCCC2)cc1NC(=O)c1ccccc1`, the “hERG current change (%, negative = inhibition) at 10uM” value was 10.5%. With `COc1ccc([N+](=O)[O-])cc1CSc1ccccn1` the figure was 1.85%. With `CCC1(C)NC(=O)N(CC(=O)N2CCC(Cc3ccccc3)CC2)C1=O` (centres unmarked) the figure was 3.65%.

For `O=C(Cn1cnc2scc(-c3ccccc3)c2c1=O)NCc1ccco1`, the “hERG current change (%, negative = inhibition) at 10uM” value came out at -24.9%. With `CCCN(CCC)Cc1c(C(=O)N/N=C/c2ccc(Br)cc2)nnn1-c1nonc1N` the figure was -15.3%; with `CCc1c(C)nc2ncnn2c1Nc1ccccc1C`, -34.1%; with `COc1ccc(OC)c(N(CC(=O)NCCSCc2ccco2)S(=O)(=O)c2ccccc2)c1`, -69.2%. With `Cc1ccc(C(=O)N2CCN(c3ccccc3)CC2)cc1NC(=O)c1ccco1` the figure was -45.7%. Under `N#Cc1c(-c2ccccc2)ccn(Cc2cccc(Cl)c2)c1=O` stands 8.43%.

With `COC(=O)CN1C(=O)C2(OCCCO2)c2ccccc21`, the “hERG current change (%, negative = inhibition) at 10uM” value is listed as -7.31%. With `Cl.O=C(CCN1CCCC1)Nc1ccc(Br)cc1`, the “hERG current change (%, negative = inhibition) at 10uM” value is given as -15.7%. Under `O=[N+]([O-])c1ccc(N2CCN(C(=S)NCc3ccc(Cl)cc3)CC2)cc1` stands -8.05%; under `Cc1ccsc1C(=O)C1CCCN(CCO)C1` (centres unmarked), 5.34%. With `c1csc(-c2nnc(NC3CCCCC3)c3ccccc23)c1` the figure was -75.4%; with `CC(=O)Oc1ccc(NC(=O)Cc2ccccc2)cc1`, 24.9%; with `COc1ccc(C(CC(=O)N2CCCC2)c2ccc(F)cc2)cc1` (centres unmarked), -71.5%. With `Cc1csc(NC(=O)c2ccc3c(=O)n4c(nc3c2)CCCCC4)n1` the figure was -80.3%; with `COc1ccc2nc(NC(=O)CCc3ccc(OC)c(OC)c3)sc2c1`, 26.2%; with `Cc1cc(S(=O)(=O)N2CCCC(C)C2)ccc1-n1cnnn1` (centres unmarked), 5.72%.
